Laboratory results taken from PubChem BioAssay AID1347074 (Center for Chemical Genomics, University of Michigan, 2019).
Among all 47,000 compounds or so, about 2,800 (6%) were called active. The sample as a whole holds a higher share of actives than the screen did. Unmarked numbers belong to inactive results. Rule as the data show it: active = z-score above about 3 (passing the limit was not always enough); inactive = the rest.

These compounds were tested against Endoribonuclease Dicer (Homo sapiens) (UniProt Q9UPY3) (assay: inhibitors of Dicer pre-microRNA processing, primary screen, biochemical, cat-ELCCA, chemiluminescence (AID 1347074;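 also: plate controls were vehicle for no effect and no enzyme for full effect; higher signal means more uncleaved substrate so more Dicer inhibition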)). Conditions: cat-ELCCA pre-miR-21 Dicer processing, at 25 µM, active compounds read high.
Endoribonuclease Dicer (Homo sapiens), sequence (Q9UPY3 whole entry, looked up): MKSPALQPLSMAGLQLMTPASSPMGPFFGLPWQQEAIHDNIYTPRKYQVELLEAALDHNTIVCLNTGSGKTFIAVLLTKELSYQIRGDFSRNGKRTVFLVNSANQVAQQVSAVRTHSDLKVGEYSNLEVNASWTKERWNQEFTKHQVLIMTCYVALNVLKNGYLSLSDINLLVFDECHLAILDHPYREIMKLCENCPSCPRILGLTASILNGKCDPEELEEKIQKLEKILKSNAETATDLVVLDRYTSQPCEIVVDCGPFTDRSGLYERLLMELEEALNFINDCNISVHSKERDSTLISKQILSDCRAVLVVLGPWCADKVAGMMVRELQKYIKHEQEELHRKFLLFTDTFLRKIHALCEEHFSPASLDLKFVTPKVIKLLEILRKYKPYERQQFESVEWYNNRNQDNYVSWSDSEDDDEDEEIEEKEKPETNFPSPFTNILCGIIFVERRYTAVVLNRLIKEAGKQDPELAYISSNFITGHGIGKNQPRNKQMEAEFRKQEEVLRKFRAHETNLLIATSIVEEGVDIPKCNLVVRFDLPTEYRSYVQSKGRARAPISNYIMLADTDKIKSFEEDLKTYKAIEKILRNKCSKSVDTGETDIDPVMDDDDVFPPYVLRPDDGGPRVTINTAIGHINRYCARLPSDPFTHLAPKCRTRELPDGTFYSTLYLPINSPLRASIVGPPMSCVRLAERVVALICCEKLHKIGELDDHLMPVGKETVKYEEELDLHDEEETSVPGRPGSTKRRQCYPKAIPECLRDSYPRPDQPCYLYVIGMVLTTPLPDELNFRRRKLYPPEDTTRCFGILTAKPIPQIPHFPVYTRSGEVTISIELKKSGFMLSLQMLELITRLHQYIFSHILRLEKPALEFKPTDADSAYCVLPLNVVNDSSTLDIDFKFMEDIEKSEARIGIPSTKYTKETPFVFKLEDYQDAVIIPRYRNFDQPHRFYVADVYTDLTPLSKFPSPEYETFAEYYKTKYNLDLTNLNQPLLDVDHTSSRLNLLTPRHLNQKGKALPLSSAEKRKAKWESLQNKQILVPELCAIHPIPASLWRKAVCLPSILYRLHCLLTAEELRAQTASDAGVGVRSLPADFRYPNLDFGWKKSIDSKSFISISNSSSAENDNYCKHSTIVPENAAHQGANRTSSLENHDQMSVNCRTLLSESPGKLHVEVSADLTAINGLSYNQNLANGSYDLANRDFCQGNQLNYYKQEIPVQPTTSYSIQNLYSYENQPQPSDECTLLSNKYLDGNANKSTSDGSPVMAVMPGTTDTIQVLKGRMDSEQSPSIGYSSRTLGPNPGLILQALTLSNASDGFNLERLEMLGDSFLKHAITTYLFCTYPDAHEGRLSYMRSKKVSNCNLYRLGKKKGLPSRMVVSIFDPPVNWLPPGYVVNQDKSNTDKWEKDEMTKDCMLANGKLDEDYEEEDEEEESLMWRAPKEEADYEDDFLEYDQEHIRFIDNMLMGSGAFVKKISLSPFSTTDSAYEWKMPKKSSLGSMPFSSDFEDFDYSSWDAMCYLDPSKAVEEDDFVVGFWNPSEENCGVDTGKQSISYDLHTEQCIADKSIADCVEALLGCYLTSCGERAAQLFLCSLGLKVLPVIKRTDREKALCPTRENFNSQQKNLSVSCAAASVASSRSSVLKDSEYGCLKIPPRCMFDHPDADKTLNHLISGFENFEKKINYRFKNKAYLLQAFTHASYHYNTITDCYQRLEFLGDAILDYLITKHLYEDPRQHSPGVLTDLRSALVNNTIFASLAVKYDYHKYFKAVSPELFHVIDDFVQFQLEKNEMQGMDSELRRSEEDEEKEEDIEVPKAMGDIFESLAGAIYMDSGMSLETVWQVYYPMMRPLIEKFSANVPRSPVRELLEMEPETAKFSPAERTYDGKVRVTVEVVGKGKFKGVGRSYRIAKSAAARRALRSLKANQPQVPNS
For O=S(=O)(c1cccc(-c2cn3ccccc3n2)c1)N1CCCC1, the z-score was -0.49.
For CCOC(=O)c1c(C)nn(-c2ncccc2[N+](=O)[O-])c1C, the z-score was -0.17.
CCc1ccnc(NC(=O)Nc2ccc(OCc3ccccc3)cc2)c1 showed a z-score of 0.13.
In the case of Cc1cc(=O)[nH]c(SCc2ccc(Cl)cc2)n1, the z-score is reported as 0.25.
Work on Fc1ccc(-n2nnnc2-c2cnc3ccc(Cl)cc3c2-c2ccccc2)cc1 yielded a z-score of 0.2.
For CC(=O)C(Cc1ccc([N+](=O)[O-])cc1)(Cc1c(F)cccc1Cl)C(C)=O, the z-score was 3.5 (active).
Work on CCOC(=O)c1c(NC(=O)c2cc3ccccc3o2)sc(C)c1C yielded a z-score of 0.8.
Compound O=C(Nc1ccc(F)cc1)Nc1nnc(C2CC2)s1 has a z-score of 0.03.
COCc1cc(C)nc(Nc2ccc(C)cc2)c1C#N gave a z-score of -0.19.
Cc1ccc2nc(CCC(=O)O)[nH]c2c1 gave a z-score of 1.6.
For COc1cc(OC)cc(-c2nc3n(n2)C(c2cccc(OC)c2OC)C2=C(CCCC2=O)N3)c1 (configuration not stated), the z-score was -0.15.
With O=S(=O)(c1cccc(-c2cn3cccnc3n2)c1)N1CCCC1 the z-score was 0.36.
Work on O=C(Nc1cc(C(F)(F)F)cc(C(F)(F)F)c1)c1csc([N+](=O)[O-])c1 yielded a z-score of 1.87.
Cc1oc(C(C)(C)C)cc1C(=O)Nc1ccc(SCc2cccc(Cl)c2F)cc1 was tested, and the z-score was -1.58.
For COC(=O)C1=C(c2ccccc2)C(c2ccccc2)=C(C(=O)OC)C1=O, the z-score was 3.2 (active).
In the case of CC1(C)SC2C(NC(=O)COc3ccccc3)C(=O)N2C1C(=O)O (configuration not stated), the z-score is reported as 1.11.
In the case of COc1ccc(-c2nn3c(-c4ccc(OC)cc4)nnc3c3ccccc23)cc1, the z-score is reported as 3.15 (active).
In the case of CCCc1ccc(C(=O)NNc2ccc(C)cc2C)cc1, the z-score is reported as 4.39 (active).
With COc1ccc(C2=Nc3ccccc3SC(c3ccc(OC)c(O)c3)C2)c(O)c1 (configuration not stated) the z-score was -0.56.
For CCc1ccc(C2c3c(oc4ccc(C)cc4c3=O)C(=O)N2c2nccs2)cc1 (configuration not stated), the z-score was 0.49.
CCOC(=O)c1sc(SC)c(-c2ccccc2)c1N was tested, and the z-score was 11.5 (active).
Compound CC(=O)N1CCc2cc(NC(=S)Nc3ccccc3Cl)ccc21 has a z-score of 0.03.
For O=C(CSc1ncnc2c1sc1nc(N3CCOCC3)c3c(c12)CCCC3)N1CCCCC1, the z-score was -0.18.
Compound Cc1cc(C)n(C(=O)COc2ccc3ccccc3c2Br)n1 has a z-score of 2.85.
For CC1=C(C(=O)OCc2ccccc2)C(c2ccc(O)cc2)C2=C(CCCC2=O)N1 (configuration not stated), the z-score was 0.01.
For c1ccc(Nc2ncnc3sc(-c4ccccc4)cc23)cc1, the z-score was 0.51.
Compound Cn1c(=O)c2c(nc(NCCc3ccccc3)n2Cc2ccccc2)n(C)c1=O has a z-score of -1.91.
For O=C(Nc1ccc2oc(-c3ccncc3)nc2c1)c1sc2ccccc2c1Cl, the z-score was 0.13.
Work on O=C1CC(c2ccc(F)cc2)Cc2nc3nc(C(F)(F)F)nn3cc21 (configuration not stated) yielded a z-score of -0.42.
O=C(NCc1ccco1)c1nc2ncccn2n1 was tested, and the z-score was 0.13.
Cc1cc(N2C(=O)CC(C)(C)CC2=O)n(C)n1 showed a z-score of -0.86.
Work on O=C(CSc1nc2c(c(C(F)(F)F)n1)CCc1ccccc1-2)NCc1cccnc1 yielded a z-score of 2.31.
For COc1ccc(C(=O)COc2cc3c(C(=O)OC(C)C)c(C)oc3cc2Br)cc1, the z-score was 0.17.
Compound Cc1ccc(C2Nc3nonc3NC3=C2C(=O)CC(C)(C)C3)cc1 (configuration not stated) has a z-score of -0.08.
With CCCCC#Cc1cncc(C(=O)O)c1 the z-score was 0.66.
With COc1ccc(CCNCC(O)Cn2ccc3ccccc32)cc1OC (configuration not stated) the z-score was -0.31.
In the case of Cc1sc2nc3n(c(=O)c2c1C)N=C(c1cccs1)CS3, the z-score is reported as 1.1.
For CSc1sc(C(=O)NNC(=S)Nc2ccccc2Cl)c2c1C(O)CCC2 (configuration not stated), the z-score was 6.52 (active).
In the case of O=C1CC(c2ccccc2)N(c2ccc(OC(F)(F)F)cc2)C(=S)N1 (configuration not stated), the z-score is reported as -0.98.
In the case of COc1ccc2[nH]cc(CCC(=O)O)c2c1, the z-score is reported as 2.43.
With CCOc1nc(-c2ccc(C)cc2)ccc1-c1noc(C)n1 the z-score was 0.71.
C1=CC2CC1CC2CN1CCN(Cc2c[nH]c3ccccc23)CC1 (configuration not stated) was tested, and the z-score was 4.79 (active).
In the case of N#CC1=C(N)Oc2ccc3ccccc3c2C1c1ccc(F)cc1 (configuration not stated), the z-score is reported as -0.03.
Work on O=C(Nc1ccccc1)Nc1ccc(C(F)(F)F)cn1 yielded a z-score of 0.31.
With CC(C)NC(=S)N/N=C/c1ccn[nH]1 the z-score was 3.01 (active).
In the case of O=C(c1cccn1-c1ccc(F)cc1)C(F)(F)F, the z-score is reported as -0.2.
CCOC(=O)c1sc2ccccc2c1N was tested, and the z-score was 0.22.
With FC(F)(F)c1ccc(/C=N/Nc2nccc(C(F)(F)F)n2)cc1 the z-score was 0.54.
N#C/C(=C\c1sccc1Oc1ccccc1)S(=O)(=O)c1ccc(Cl)cc1 gave a z-score of -1.9.
Work on CC(C)(C)c1cc2nc(-c3ccc4c(c3)CCC4)cc(C(F)(F)F)n2n1 yielded a z-score of -1.01.
With COC(=O)C(C)N(C#N)c1nc(N(C)C)nc(N(C)C)n1 (configuration not stated) the z-score was 5.93 (active).
Clc1ccc(CNc2nc3ccccc3n2CCN2CCOCC2)cc1 was tested, and the z-score was 3.51 (active).
Cn1c(CSc2cccs2)nnc1SCc1c(Cl)cccc1Cl gave a z-score of 0.02.
CCS(=O)(=O)n1nc(-c2ccccc2)nc1SCc1ccccc1 was tested, and the z-score was 3.99 (active).
In the case of CCOC(=O)C1=C(c2ccccc2)Nc2nc3ccccc3n2C1c1ccc(O)c(OCC)c1 (configuration not stated), the z-score is reported as -6.05.
Compound COCCOC(=O)c1c(C)oc2ccc(NS(=O)(=O)c3ccc(Cl)cc3)cc12 has a z-score of -0.11.
Compound Cc1cc(C)cc(Oc2coc3cc(OCC(=O)O)ccc3c2=O)c1 has a z-score of -0.66.
Compound Cc1ccc(C(=O)CC2(O)C(=O)N(CN3CCCCC3)c3ccc(Br)cc32)cc1 (configuration not stated) has a z-score of 0.51.
Work on Cc1ccccc1CN1C=C(C(N)=O)C(C(F)(F)F)CC1 (configuration not stated) yielded a z-score of -0.6.
In the case of Cc1[nH]nc2oc(=O)c([N+](=O)[O-])c(C)c12, the z-score is reported as -1.74.
O=[N+]([O-])c1ccc(CSc2nc3cc(Cl)c(F)cc3[nH]2)cc1 was tested, and the z-score was 0.13.
O=[N+]([O-])c1cccc(C2CC(c3ccccc3)=Nc3ccccc3S2)c1 (configuration not stated) showed a z-score of -1.81.
CCCN1C(=O)C2(/C(=C(/O)c3ccc(F)cc3)C(=O)C(=O)N2CCCN(C)C)c2ccccc21 (configuration not stated) was tested, and the z-score was -0.34.
Cc1ccc2nsnc2c1S(=O)(=O)Nc1ccc(Br)cc1 was tested, and the z-score was 5.39 (active).
Cc1cc(-c2ccccc2)n2nc(-c3ccccc3)cc2n1 was tested, and the z-score was 0.87.
Work on CCCOc1ccc(N2C(=O)CC(N3CCC(C)CC3)C2=O)cc1 (configuration not stated) yielded a z-score of 1.2.
CCCc1cc(=O)n2[nH]c(SCc3ccccc3)nc2n1 gave a z-score of 0.14.
For O=C(Nc1cccc(Br)c1)c1csc2c1CCCC2, the z-score was 5.59 (active).
CCOC(=O)Cc1nnc2c(Nc3cccc(Br)c3)nc3nonc3n12 was tested, and the z-score was 3.07 (active).
C=CCOc1ccc2c(=O)c(Oc3cc(C)ccc3C)coc2c1 was tested, and the z-score was 1.12.
For O=c1c(-c2ccc(OC3O[C@H](CO)[C@@H](O)[C@H](O)[C@H]3O)cc2)coc2cc(O)cc(O)c12 (some centres not stated), the z-score was 0.24.
NNC(=O)c1cnn(-c2ccccc2)c1C(F)(F)F showed a z-score of -1.32.
In the case of CC(C)(C)C(=O)Nc1ccncc1C(=O)O, the z-score is reported as -4.04.
CCc1ccnc(NS(=O)(=O)c2ccc3c(c2)OCCO3)c1 showed a z-score of 0.59.
With COc1ccc(-n2cnc3cc(NCc4ccco4)ccc32)cc1 the z-score was 6.39 (active).
In the case of CCc1ccc(C2CC(=O)Nc3n[nH]c(-c4ccc(Cl)cc4)c32)cc1 (configuration not stated), the z-score is reported as 0.45.
In the case of O=C(Oc1ccc2ccccc2c1)c1ccncc1, the z-score is reported as 0.81.
COc1ccc(Cc2nc3c4c5c(sc4ncn3n2)CCCC5)cc1OC was tested, and the z-score was 0.1.
For COc1ccc(OCC(O)CN2CCC(C)CC2)cc1 (configuration not stated), the z-score was -0.23.
CC(C)Cn1c(Cn2c3ccccc3c3ccccc32)n[nH]c1=S was tested, and the z-score was 3.9 (active).
With Cc1ccc(S(=O)(=O)Nc2cccc(-c3cn4ccccc4n3)c2)cc1C the z-score was 5.71 (active).
C=C1c2c(Cl)ccc(O)c2C(O)=C2C(=O)[C@]3(O)C(O)=C(C(N)=O)C(=O)[C@@H](N(C)C)[C@@H]3[C@@H](O)C12 (some centres not stated) was tested, and the z-score was 15.5 (active).
Work on COc1ccc(-c2oc3ncnc(NCCCO)c3c2-c2ccc(OC)cc2)cc1 yielded a z-score of 0.89.
CSC(=NCc1ccco1)Nc1ccc(Cl)cc1 showed a z-score of 2.16.
Compound COc1ccc(C2CC(=O)c3cn4nc(C)nc4nc3C2)cc1OC (configuration not stated) has a z-score of -0.07.
O=C1c2cccc3cc(Br)cc(c23)C(=O)N1CCO showed a z-score of 2.14.
O=C1C2=C(Nc3[nH]c(=O)[nH]c(=O)c3C2c2ccc(F)cc2)c2ccccc21 (configuration not stated) gave a z-score of -3.54.
CC1=C(C(=O)Nc2ccccc2)C(c2cccs2)C(C#N)=C(SCC(=O)O)N1 (configuration not stated) gave a z-score of 0.54.
With O=C(CSc1nnc(-c2ccco2)c(-c2ccco2)n1)Nc1ccc(Br)cc1 the z-score was -1.71.
Cc1cc(C)c2c(N)c(-c3n[nH]c(=S)n3C)sc2n1 was tested, and the z-score was -3.29.
Work on CC(=O)/C(=C\N=S(C)(=O)c1ccc(C)cc1)S(=O)(=O)c1ccc(Cl)cc1 (configuration not stated) yielded a z-score of -3.56.
Cn1c(Oc2ccccc2Br)nc2c1c(=O)n(Cc1ccccc1)c(=O)n2C was tested, and the z-score was 5.58 (active).
Compound COc1nc(NC(=O)NS(=O)(=O)c2ccccc2C(F)(F)F)nc(C23CC4CC(CC(C4)C2)C3)n1 has a z-score of -0.58.
Cn1c(-c2ccccc2)cnc1NCc1c(F)cccc1Cl was tested, and the z-score was 2.86.
Compound O=[N+]([O-])c1ccc(Sc2ccc(Cl)cc2)nc1 has a z-score of -0.03.
CCOC(=O)CSc1nc2cc(Cl)ccc2s1 was tested, and the z-score was 0.3.
In the case of COc1ccccc1N1CCN(S(=O)(=O)c2ccc(Br)cc2)CC1, the z-score is reported as 1.29.
